Hits are enriched below; roughly 2.4% of the tested compounds scored in any of these assays.
AmpC inh no det: blocks E. coli AmpC beta-lactamase in absence of detergent. 71,000 compounds, 1.8% hits. Potency, µM (series often up to 28.7 µM), for inactives: at the top dose activity change, negative = inhibition. AmpC nitrocefin hydrolysis, absorbance 480 nm, no detergent. P00811; also: % of control where 0% means no effect
Target sequence (P00811 whole entry, looked up): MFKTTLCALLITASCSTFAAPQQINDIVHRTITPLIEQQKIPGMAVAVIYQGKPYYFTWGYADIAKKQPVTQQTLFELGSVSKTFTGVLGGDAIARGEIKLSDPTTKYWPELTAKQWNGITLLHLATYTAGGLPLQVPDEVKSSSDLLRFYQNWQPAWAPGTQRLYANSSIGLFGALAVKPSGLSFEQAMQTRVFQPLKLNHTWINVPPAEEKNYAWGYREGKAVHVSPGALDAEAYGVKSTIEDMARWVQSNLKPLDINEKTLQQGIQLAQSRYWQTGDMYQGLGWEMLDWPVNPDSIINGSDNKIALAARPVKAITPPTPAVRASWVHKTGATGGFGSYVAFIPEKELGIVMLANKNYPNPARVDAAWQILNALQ
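Enzyme, pH 7.0 phosphate. Compound titrations were pre-incubated with AmpC for 15 min at room temperature before nitrocefin (stock 800 uM) addition; product formation was recorded at 480 nm every 20 s for 4 min.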
LT uptake inh: blocks cellular internalization of anthrax lethal toxin. Potency, µM (titrated, usually from 40 µM), for the others: at the highest dose activity change, negative = inhibition, actives largely listed as inhibitors. Cells, anthrax lethal toxin internalization, FRET ratio (460/530). 70,000 compounds, 0.67% hits. AID 912; also: % is scaled to controls: 0 for no effect and ±100 for the full control effect; nearly all actives have a fitted effect of over 50% in size
AmpC inh det: AmpC beta-lactamase inhibition, detergent assay | P00811 | AID 584 | Potency, µM (highest dose often 28.7 µM), without a hit: at the top dose activity change, negative = inhibition | purified AmpC, nitrocefin hydrolysis with detergent | 71,000 compounds, 0.09% hits; active = well fitted curve in the direction sought with a large enough effect; inconclusive = small, poorly fitted or top-dose-only effect; also: % is scaled to controls: 0 for no effect and ±100 for the full control effect
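E. coli AmpC (5.3 nM) in 20 mM phosphate pH 7.0 with 0.01% Triton X-100, preincubated 15 min RT with compound; nitrocefin (2 uL of 800 uM stock) hydrolysis followed by 480 nm absorbance every 20 s over 4 min.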
Prx2 Sm inh: Schistosoma mansoni Prx2 inhibition | Potency, µM | S. mansoni Prx2 activity coupled to TGR/GSH (TGR is thioredoxin glutathione reductase), NADPH fluorescence loss, qHTS | 65,000 compounds, 0.07% hits
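qHTS, coupled TGR/Prx2 format; 15 min compound preincubation at RT; reaction started with H2O2 (2.5 mM aliquot); kinetic NADPH fluorescence decrease, ex 365/em 450 nm.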
Active calls of the source: *; ? = inconclusive; nt = not tested or not shown; [ ] = another dose, or the depositor's remark. Unless noted, calls follow the shape of the full dose curve. Potency is read from the fitted curve at half-maximal effect.

SMILES | AmpC inh no det | LT uptake inh | AmpC inh det | Prx2 Sm inh
CC(C)Cc1cc(C(=O)Nc2sc3c(c2C#N)CCCC3)no1 | 4µM*[single pt active] | 7.9µM* | 12% | >57
CCN1CCN(CCCNC(=O)c2cc3cc4ccc(OC)cc4nc3o2)CC1 | 34% | ? | -3% | >57
CC1CCN(c2nncc3ccccc23)CC1 | 2% | -3% | -2% | >57
CCOC(=O)c1cccc(NC(=O)CN2C(=O)C3C4C=CC(C4)C3C2=O)c1 (configuration not stated) | 3% | 9% | 4% | >57
O=c1[nH]ncc2ccccc12 | -3% | ? | 8% | nt
CC(C)(C)c1cc(O)c(C(C)(C)C)cc1O | -6% | ? | -1% | >57
COc1c(C(C)(C)C)cc([N+](=O)[O-])c(C)c1[N+](=O)[O-] | -4% | ? | 9% | nt
NC[C@H](O)c1cc(O)c(O)cc1F | -3% | -5% | -1% | >26
Cc1ccc2oc(=O)c3cnn(CC(=O)N4CCCc5ccccc54)c3c2c1 | 36% | 14% | 6% | nt
CCC(C)NC(=O)CS(=O)Cc1nc(-c2cccc(C)c2)oc1C (configuration not stated) | 4µM*[single pt active] | -3% | 13% | >57
Cc1nn(-c2ccccc2)c2sc(C(=O)N(CC(=O)NC(C)(C)C)Cc3ccco3)cc12 | 77% | 13µM* | -6% | >57
O=C(NCCN1C(=O)C2C3C=CC(C3)C2C1=O)Nc1ccccc1 (configuration not stated) | 4µM*[single pt active] | -2% | 14% | >57
O=C1c2cc([N+](=O)[O-])ccc2-c2ccc3c4ccc5c6c(ccc(c7ccc1c2c73)c64)C(=O)c1cc([N+](=O)[O-])ccc1-5 | 2.5µM* | -2%[8 µM] | -11%[5.75 µM] | >57
Cn1nc(-c2ccc(Cl)cc2)c2cc(C(=O)NCC3CCCO3)sc21 (configuration not stated) | 150% | ? | 8% | >57
Cn1c(=O)c2cc(S(=O)(=O)NC(Cc3ccccc3)C(=O)NCc3ccco3)ccc2n(C)c1=O (configuration not stated) | 4µM*[single pt active] | -4% | 10% | >57
COc1ccc(-n2c(Cc3cc(=O)[nH]c(=O)[nH]3)nnc2SCC(=O)N2CCCC2)cc1 | 4µM*[single pt active] | -5% | 14% | >57
CCCCNN | 1%[5.75 µM] | nt | -1%[5.75 µM] | >57
O=S(=O)(c1cccc2c(I)cccc12)N1CCCNCC1 | 42% | 3.2µM* | -3% | >26
CCOC(=O)N1CCN(C(=O)c2cccc(NC3=NC4CS(=O)(=O)CC4S3)c2)CC1 (configuration not stated) | -3% | 0% | -3% | >57
[Cu].[O-]/N=C1/C(=[OH+])Nc2ccccc21.[O-]Nc1c(O)[nH]c2ccccc12 | -7%[5.75 µM] | -1%[8 µM] | -4%[5.75 µM] | >57
O=C(CSc1nnnn1-c1ccccc1)Nc1nsc(-c2ccc(Cl)cc2)n1 | 10µM*[single pt active] | -14% | 0% | >57
CSc1nc2nc(C)cc(-c3ccccc3)n2n1 | 12% | 5% | -6% | >57
Cc1nc2c3ccccc3n(CC#N)c(=O)n2n1 | 2.5µM*[single pt active] | -11% | 11% | >57
CNc1ncnc2c1ncn2[C@H]1C[C@@H](OP(=O)(O)O)[C@H](COP(=O)(O)O)O1 | -1% | 6% | -2% | >57
O=C(O)CC[C@@H](NC(=O)c1ccccc1C(=O)O)C(=O)O | 12% | 8% | -5% | >57
SMILES | AmpC inh no det | LT uptake inh | AmpC inh det | Prx2 Sm inh
CC1CCN(C(=O)Cn2c(=O)oc3ccccc32)CC1 | -5% | 2% | -1% | >57
C[n+]1c(/C=C\c2ccc(O)c3ncccc23)[se]c2ccccc21 | -5%[5.75 µM] | -7%[8 µM] | -4%[5.75 µM] | >57
Nc1cc(C(=O)O)c(O)c(S(=O)(=O)O)c1 | -13% | ? | 9% | nt
CCCN1CCN(C(=O)C2CCN(S(=O)(=O)c3ccc4c(c3)oc(=O)n4C)CC2)CC1 | 4µM*[single pt active] | ? | 11% | >57
Cn1c(C(=O)NCCN2CCN(c3ccccc3F)CC2)cc2c(=O)n(C)c3ccccc3c21 | 4µM*[single pt active] | -6% | 16% | >57
c1ccc(-c2ccc(-c3ccc(C4=NCCN4)cc3)o2)cc1 | -4%[5.75 µM] | ? | -8%[5.75 µM] | >57
O=C(NCc1ccco1)c1cc2c(s1)CSC2 | -25% | -13% | 12% | nt
O=C(O)/C=C\c1ccc[c]([Sb](=[O])([OH])[OH])c1 | -3%[5.75 µM] | -19%[8 µM] | -8%[5.75 µM] | >57
Cc1ccc(NC(=O)CSC(N)=O)cc1Cl | 13µM* | 15% | 25% | >57
Cc1c(-c2nc(N)nc(Nc3ccccc3)n2)oc2ccccc12 | 98% | 13µM* | -6% | >57
COc1cccc(-c2cc(C(=O)Nn3cnnc3)c3ccccc3n2)c1 | -9% | -5% | 12% | >57
COc1ccccc1S(=O)(=O)Cc1ccc(C(=O)NCCN(C)C)o1 | -2% | -13% | 5% | >57
COc1cccc(C2CC(c3ccccc3Cl)Nc3nc(N)nn32)c1 (configuration not stated) | 64% | -8% | -3% | >57
Cc1noc(C)c1S(=O)(=O)N(CC(=O)N1CCc2ccccc21)c1ccc(C(C)C)cc1 | 4µM*[single pt active] | -10% | 14% | >57
O=c1c2[nH]c3ccc(F)cc3c2ncn1CCN1CCN(Cc2ccccc2)CC1 | 3.2µM*[single pt active] | -10% | 10% | >57
Oc1cc(O)c2c(c1)O[C@@H](c1ccc(O)c(O)c1)[C@H](O[C@@]1(c3cc(O)c(O)c(O)c3)Oc3cc(O)cc(O)c3[C@H](O)[C@@H]1O)C2 | -21%[5.75 µM] | ? | -2%[5.75 µM] | >57
c1ccc(OP(Oc2ccccc2)Oc2ccccc2)cc1 | -6% | -3% | 11% | nt
NC(=NCc1ccc(Cl)c(Cl)c1)NC(=O)c1nc(Cl)c(N)nc1N | 13µM*[single pt active] | ? | 0% | >11
COc1ccc(OC)c(C2CC(=O)N3CN(c4cccc(Cl)c4)CSC3=C2C#N)c1 (configuration not stated) | -23% | -30% | 8% | >57
CCOC(=O)CCc1c(C)n(CC)c2ncnn2c1=O | 4µM*[single pt active] | -3% | 12% | >57
CCC(C)c1ccc2oc(-c3ccc(NC(=O)c4ncn[nH]4)cc3)nc2c1 (configuration not stated) | 13µM*[single pt active] | ? | -5% | >57
O=c1oc2ccccc2n1CCn1c2ccccc2c2nc3ccccc3nc21 | -4% | 9% | -3% | >57
CC(C)CNC(=O)c1cccc(NC(=O)c2ccc(NC(=O)c3ccco3)cc2)c1 | 16µM*[single pt active] | -4% | -1% | >57
CN(C)c1ccc(-c2ccc3ncnc(N(C)Cc4ccco4)c3c2)cc1 | 38% | 10µM* | -2% | >57
Cc1cc(NC(=O)c2cc(C)on2)no1 | 7% | 0% | 0% | >57
C=C1CCO[C@@]2([C@H](O)[C@@](C)(O)CO)NC(=O)[C@]1(O)NC2=O | 0%[5.75 µM] | -10%[8 µM] | -3%[5.75 µM] | >57
NC(=O)c1ccsc1NC(=O)COC(=O)c1ccccc1NCc1ccco1 | 5µM* | ? | 3% | >57
